Source: PubChem BioAssay
A selection: hits, their analogues and other compounds. The true share with any hit is near 5.8%.
TRPV1 PAM – HTS Assay for Compounds that Act as Potentiators of the Vanilloid Receptor 1. TRPV1-expressing cells, Fluo-8 calcium influx, capsaicin EC20 potentiation. actives 0.02% (n = 320,000). potentiation, % at 8.33 µM. Transient receptor potential cation channel subfamily V member 1 (Homo sapiens), Q8NER1; in the data active = potentiation above about 80%; inconclusive = between about 30% and that limit; also: 0% is about no effect
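Fluo-8 calcium influx in TRPV1-expressing cells, kinetic read (ex 480/em 520 nm). Compound added and read 3 min for agonist activity, followed by capsaicin at EC20 final and 2 min further read for enhancement.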
Gal4-VP16 FLuc – VP16 counterscreen qHTS for inhibitors of ROR gamma transcriptional activity | Drosophila S2 Gal4-VP16 UAS-luciferase, luminescence, 20 h | Potency, µM (series often up to 53.6 µM), for the others: at the top dose activity, negative = inhibition, most hits filed as inhibitors | actives 3.5% (n = 310,000) | AID 2546, 2010;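 also: Gal4-VP16 expression switched on by copper sulfate through the metallothionein promoter; potency is read from the fitted curve at half-maximal effect; % is scaled to controls: 0 for no effect and ±100 for the full control effect; nearly all actives have a fitted effect of over 50% in size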
uPA generation – qHTS for Inhibitors of Cell Surface uPA Generation | AID 540303, 2011 | actives 0.31% (n = 330,000) | cell surface uPA generation assay, qHTS | Potency, µM (series often up to 38.3 µM), for the others: at the top dose activity change, negative = inhibition, hits mostly inhibitors; active = well fitted inhibition curve with a large enough effect; inconclusive = small, poorly fitted or top-dose-only effect; inactive = no such curve, though single readings can be large or run the other way; tested in mouse RAW 264.7 cells; also: potency is read from the fitted curve at half-maximal effect; % is scaled to controls: 0 for no effect and ±100 for the full control effect; nearly all actives have a fitted effect of over 55% in size
TRPV1 ag – HTS Assay for Compounds that Act as Agonists of the Vanilloid Receptor 1; Transient receptor potential cation channel subfamily V member 1 (Homo sapiens), Q8NER1; TRPV1-expressing cells, Fluo-8 calcium influx, agonist mode; activation, % at 8.33 µM; actives 0.19% (n = 320,000); AID 540275, 2011; in the data active = activation above about 80%; inconclusive = between about 30% and that limit; also: 0% is about no effect
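Fluo-8 calcium influx in TRPV1-expressing cells, kinetic read (ex 480/em 520 nm). Compound added and read 3 min for agonist activity, followed by capsaicin at EC20 final and 2 min further read for enhancement.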
RORg inh – qHTS for inhibitors of ROR gamma transcriptional activity; Drosophila S2 Gal4-RORgamma UAS-luciferase reporter, 20 h; Nuclear receptor ROR-gamma (Mus musculus), P51450; Potency, µM (doses to about 53.6 µM), without a hit: at the top dose activity change, negative = inhibition, actives largely listed as inhibitors; actives 5.4% (n = 310,000); also: potency is read from the fitted curve at half-maximal effect; % is scaled to controls: 0 for no effect and ±100 for the full control effect; nearly all actives have a fitted effect of over 60% in size
Target sequence (P51450 whole entry, looked up, the tested form may be a part): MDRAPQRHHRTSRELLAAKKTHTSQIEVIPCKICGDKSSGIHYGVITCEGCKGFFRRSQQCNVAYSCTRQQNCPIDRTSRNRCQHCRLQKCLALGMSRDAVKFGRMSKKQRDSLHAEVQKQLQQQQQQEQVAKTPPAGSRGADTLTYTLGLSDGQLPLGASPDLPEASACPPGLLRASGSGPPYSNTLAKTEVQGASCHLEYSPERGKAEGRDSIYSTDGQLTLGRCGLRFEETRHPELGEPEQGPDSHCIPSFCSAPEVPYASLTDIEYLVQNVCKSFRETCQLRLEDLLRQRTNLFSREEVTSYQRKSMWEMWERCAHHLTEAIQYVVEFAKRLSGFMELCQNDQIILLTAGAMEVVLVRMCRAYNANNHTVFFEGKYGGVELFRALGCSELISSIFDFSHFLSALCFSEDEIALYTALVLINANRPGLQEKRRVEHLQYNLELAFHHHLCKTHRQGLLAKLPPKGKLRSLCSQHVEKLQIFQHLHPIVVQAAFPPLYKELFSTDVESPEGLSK
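Drosophila Schneider cells stably carrying a metallothionein-driven Gal4 DBD–ROR gamma fusion and a UAS-Photinus luciferase reporter were exposed to compound for 1 hr, then induced with copper sulfate (700 uM final) for 20 hr at ambient temperature before luminescence reading.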
Numbers without * were called inactive; i = inactive; ? = inconclusive; nt = no result shown; [ ] = remark or other dose. Unless noted, calls follow the shape of the dose curve; as a rule, active = well fitted curve in the direction sought with a large enough effect; inconclusive = small, poorly fitted or top-dose-only effect, or another doubt; inactive = no such curve, though single readings can be large; an effect the other way counts as inactive or inconclusive.

SMILES | TRPV1 PAM | Gal4-VP16 FLuc | uPA generation | TRPV1 ag | RORg inh
O=C1C(CCCNC(=S)NCc2ccccc2)NC(=S)N1Cc1ccccc1 (stereo unspecified) | 16 | ? | 9% | 11 | 22µM*
COc1ccccc1NC(=S)NC(=O)CC(C)C | -6 | 13µM* | 4% | 17 | 2.2µM*
C=CCOc1ccc(/C=C2\SC(N3CCCCC3)=NC2=O)cc1 | 14 | 12% | -5% | 82* | ?
O=C(N/N=C/c1ccco1)c1cc(C2CC2)nc2ccccc12 | 6 | 6% | nt | -1 | -43%
CC(C)c1nc(=S)n(-c2ccccc2)[nH]1 | 5 | ? | -1% | 0 | 5.6µM*
CC(C)(C(=O)N[C@H](CO)c1ccccc1)C(=O)N[C@H](CO)c1ccccc1 | -3 | 5% | 0% | -1 | 2µM*
Cc1ccc(-c2nc(-c3ccccn3)no2)cc1 | -14 | 2µM* | -20% | ? | 0.89µM*
CCOc1ccc(NC(=S)NC(=O)/C=C/c2ccco2)cc1 | -3 | 5.6µM* | -8% | 0 | 4µM*
CCn1c(=O)c(C(=O)NCc2ccc(Cl)cc2)c(O)c2ccccc21 | 18 | 6% | -1% | 3 | ?
O=C(Nc1ccc(-c2nc3ccc(NC(=O)c4cccs4)cc3[nH]2)cc1)c1cccs1 | 9 | ? | -5% | -3 | 13µM*
S=C(NCc1ccccc1Cl)NC1CCCC1 | -4 | 8.9µM* | -1% | ? | 6.3µM*
CSc1ccc(C2NN=C(c3ccccc3)S2)cc1 (stereo unspecified) | nt | nt | -11% | nt | nt
O=C(CSc1cccc[n+]1[O-])N1CCCCCC1 | -7 | 1% | 1% | 1 | -22%
c1ccc2oc(SCc3cn4ccccc4n3)nc2c1 | -10 | 16µM* | 1% | -4 | 8.9µM*
Cc1cc(SCC(=O)OC/C(O)=C(\C#N)c2nc3ccccc3[nH]2)c(C)cc1Br | -9 | 18µM* | 9% | 0 | 6.3µM*
O=c1oc(C2(O)CCCCC2)cc2ccc(/C=C/c3ccc(F)cc3)cc12 | -4 | nt | -17% | 9 | nt
COc1ccc(-c2ccc(C(C)=O)cc2)cc1C1C2C=CCCC2(C)C(=O)N1Cc1ccccc1 (stereo unspecified) | nt | -10% | nt | nt | 29%
CCc1nn(CCCC(=O)NCc2ccco2)c(=O)c2cc3occc3n12 | 8 | -13% | -1% | 0 | 1%
COCCSc1nnc(NC(=O)c2ccc3c(c2)OCO3)s1 | 5 | 25% | -17% | ? | ?
O=C(NC(=S)Nc1nc(-c2ccccc2)cs1)c1cncc(Br)c1 | 30 | ? | -5% | 2 | 1.6µM*
CCC1CCCCN1S(=O)(=O)c1ccc(NC(=O)c2nc(S(C)(=O)=O)ncc2Cl)cc1 (stereo unspecified) | 15 | 4µM* | -1% | 0 | 3.2µM*
CCCC[C@H]1C2=C3[C@@H](CC(C(=O)OC)=C[C@@H](C(=O)OC)[C@H]3C(C)(C)C2=O)n2c(=O)n(C)c(=O)n21 | nt | -2% | nt | nt | 34%
COc1cc(C(=O)OCC(=O)Nc2ccc(SC(F)F)cc2)cc(OC)c1OC | 2 | 1µM* | 3% | 24 | ?
C/C(=N\NC(=S)NC1CCCCC1)c1ccc(Cl)c(Cl)c1 | -17 | 2.8µM* | 11% | ? | 1.4µM*
CC(c1ccco1)N(C(=O)COc1ccc(Cl)cc1Cl)c1ccccn1 (stereo unspecified) | 12 | 11µM* | -11% | 4 | ?
SMILES | TRPV1 PAM | Gal4-VP16 FLuc | uPA generation | TRPV1 ag | RORg inh
Clc1cccc(CSc2nc3ccncc3[nH]2)c1 | -10 | 17% | 4.5µM* | 20 | ?
COc1ccc(C2=NN(S(C)(=O)=O)C(c3cccs3)C2)cc1OC (stereo unspecified) | -1 | -13% | -7% | 3 | 14%
CC[C@@H]1C/C=C\Cc2ccccc2[C@@H](C(=O)C[C@@H](O)CC(C)=O)OC1=O | nt | nt | 0% | nt | nt
Cc1c(F)cccc1NS(=O)(=O)c1ccc(OCCNS(C)(=O)=O)cc1 | 7 | ? | 1% | 0 | ?
CCN(CC)S(=O)(=O)c1ccc(C(=O)Nc2ncn(Cc3ccccc3)n2)cc1 | -11 | -3% | 14% | 2 | -42%
CCCn1c(CCNC(=O)c2ccco2)nc2ccccc21 | -5 | 5% | 0% | 1 | -4%
COc1ccc(-c2nnc(NC(=O)Cc3ccccc3)o2)cc1 | -8 | 2.8µM* | -1% | 10 | 1.6µM*
C=CC[C@H](CC(=O)N(CCO)Cc1ccccc1)C(=O)NCCOC(=O)[C@H](CC=C)CC(=O)OC(C)(C)C | nt | nt | 14% | nt | nt
Cc1ccc(S(=O)(=O)/N=C2/C=C(Sc3ncn[nH]3)C(=O)c3ccccc32)c(C)c1 | 11 | 5µM* | nt | -1 | 11µM*
CCN(CC)Cc1nc2c(c(=O)[nH]1)C1(CCCCC1)Cc1ccccc1-2 | -10 | 11µM* | 11% | ? | 11µM*
COCCCNc1nc(SCc2ccccc2)nc2sc3c(c12)CCC3 | 19 | -19% | -1% | 0 | 11µM*
CS(=O)(=O)c1ncc(Cl)c(C(=O)N2CCN(c3cccc(Cl)c3)CC2)n1 | 4 | nt | nt | 4 | nt
CCC(=O)NC(=S)Nc1ccc(NC(=O)c2ccc(Br)o2)cc1 | -22 | 9% | 0% | 18 | 11µM*
COc1cccc(N=c2oc3ccccc3cc2-c2nc3ccccc3[nH]2)c1 | -4 | ? | -8% | 19 | 7.9µM*
N#CCCN(CCC#N)S(=O)(=O)c1ccc(C(=O)Nc2nnc(C3=COCCO3)o2)cc1 | 21 | -4% | -3% | 1 | -26%
CC(C)(C)CC(=O)NC(=S)NCc1ccco1 | -3 | ? | -6% | 5 | 4.5µM*
Cc1nc([N+](=O)[O-])c(Br)n1CC(=O)c1cccc([N+](=O)[O-])c1 | 27 | -7% | -17% | 0 | 1%
O=C(Nc1ccc2nc3ccccc3nc2c1)c1ccccc1 | -2 | -18% | -6% | ? | ?
O=Cc1s/c(=N\S(=O)(=O)c2ccccc2)n(CCCCl)c1Cl | -9 | ? | -17% | 7 | 5µM*
CS(=O)(=O)c1ccccc1-c1nnc(NC(=O)COc2ccc(Cl)cc2)o1 | -11 | nt | 1% | -2 | nt
O=C(CCCn1nnnc1CN1CCOCC1)N1CCC(c2ccc(F)cc2)C1 (stereo unspecified) | 9 | -6% | -40% | -5 | -6%
CCc1cc(C(=O)c2ccc(OC)cc2)c(NC(=O)COCC(=O)O)s1 | -5 | 4% | 2% | -3 | -2%
CCCC(=O)Nc1ccc(NC(=O)C23CC4CC(CC(C4)C2)C3)cn1 | ? | 5% | -3% | 4 | ?
Cc1nc2ccccc2n1CCOc1ccccc1 | 1 | ? | -7% | 9 | 1%
O=C(/C=C/c1ccc([N+](=O)[O-])cc1)c1ccccc(=O)c1O | nt | nt | -8% | nt | nt
